Records with an inconclusive call do not appear. Calls of active or inactive are those of the source. Unless noted, the call rests on the fitted dose curve; in most records, active means well fitted curve in the direction sought with a large enough effect in the repeat runs; inconclusive means weak or mixed curves; inactive means no such curve, though single readings can be large; an effect the other way counts as inactive or inconclusive.
Tests used:
[1] = qHTS assay for small molecule agonists of the p53 signaling pathway (AID 651631; calls by dose curve; further: nearly all actives have a fitted effect of over 15% in size)
Outline: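 Testing took place in human colorectal HCT-116 cells with stable p53RE-driven beta-lactamase. After 16 h of compound exposure at 37 °C, a FRET substrate was added and fluorescence recorded 2 h later.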

[2] = qHTS assay for small molecules that induce genotoxicity in human embryonic kidney cells expressing luciferase-tagged ATAD5 (AID 651632); further: nearly all actives have a fitted effect of over 15% in size
Outline: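 Quantitative HTS in HEK293T expressing luciferase-tagged ATAD5, whose levels rise upon DNA damage. Exposure ran 16 hr at 37C and 5% CO2, with luminescence read 30 min after Amplite addition at room temperature.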

[3] = qHTS assay for small molecule agonists of the p53 signaling pathway - cell viability (AID 651633; calls by dose curve; further: series mostly up to about 83 µM; nearly all actives have a fitted effect of over 30% in size)
Outline: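 Viability counter-read: CellTiter-Glo luminescence (30 min, room temperature) in the same p53RE-bla plates. These plates had been exposed to compounds for 16 h at 37 C.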

[4] = qHTS assay for small molecules that induce genotoxicity in human embryonic kidney cells expressing luciferase-tagged ATAD5 - cell viability (AID 651634; calls by dose curve; further: nearly all actives have a fitted effect of over 25% in size)
Outline: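 After 15.5 hr incubation with compound at 37C, 5% CO2, HEK293T ATAD5-luciferase cells received CellTiter-Fluor reagent; fluorescence intensity was quantified following 30 min at 37C.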

[5] = qHTS assay for small molecule disruptors of the mitochondrial membrane potential - cell viability (AID 720634; calls by dose curve;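 further: human HepG2 liver cancer cells; series mostly up to about 83 µM; nearly all actives have a fitted effect of over 20% in size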)
Outline: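 ATP-based luminescent viability readout (CellTiter-Glo, 30 min, room temperature) in HepG2 cells multiplexed with the m-MPI membrane potential dye; compound exposure lasted 1 hr at 37 C.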

[6] = qHTS assay to test for compound auto fluorescence at 590 nm (red) in HepG2 cells (AID 720674)
Outline: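 Red autofluorescence (Ex/Em 540/590 nm, Rose Bengal sodium equivalents) was measured in HepG2 cells, 2,000 per well in MEM plus 10% FBS, plated overnight at 37 C. Readings were taken 1 hr after adding 23 nL compound or DMSO, at 37 C and 5% CO2.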

[7] = qHTS assay to test for compound auto fluorescence at 535 nm (green) in HepG2 cells (AID 720675)
[8] = qHTS assay to test for compound auto fluorescence at 460 nm (blue) in HEK293 cells (AID 720678)
Outline: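 Auto fluorescence in the blue band was quantified as triamterene equivalency. HEK293 cells were seeded at 2,000/well, dosed after a 4-5 hr attachment, and kept overnight at 37C before the 405/460 nm reading.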

[9] = qHTS assay to test for compound auto fluorescence at 590 nm (red) in HEK293 cells (AID 720679)
Outline: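 Autofluorescence equivalency to Rose Bengal sodium, 540/590nm, in HEK293 cells exposed overnight to 23 nL compound per well.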

[10] = qHTS assay to test for compound auto fluorescence at 535 nm (green) in HEK293 cells (AID 720680)
[11] = qHTS assay to test for compound auto fluorescence at 460 nm (blue) in HEK293 cell free culture (AID 720681)
Outline: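 Blue fluorescence (Ex 405/Em 460 nm, triamterene-equivalent) was read immediately after pin transfer of compound or DMSO into medium (DMEM, 10% FBS) without cells.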

[12] = qHTS assay to test for compound auto fluorescence at 535 nm (green) in HEK293 cell free culture (AID 720682)
Outline: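 DMEM + 10% FBS, cell-free; cpd or DMSO pinned in; Ex485/Em535 read; output as fluorescein-equivalent signal.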

[13] = qHTS assay to test for compound auto fluorescence at 590 nm (red) in HEK293 cell free culture (AID 720683)
Outline: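 Red-channel autofluorescence of compounds in culture medium (DMEM, 10% FBS), no cells, measured at 540/590 nm. Rose Bengal sodium is the reference fluorophore for equivalence.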

[14] = qHTS assay to test for compound auto fluorescence at 590 nm (red) in HepG2 cell free culture (AID 720684)
Outline: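 No cells present: MEM + 10% FBS only. Compound pinned in, red label read (540/590 nm). Activity = fluorescence equivalent to Rose Bengal sodium.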

[15] = qHTS assay to test for compound auto fluorescence at 460 nm (blue) in HepG2 cell free culture (AID 720685)
Outline: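 Cell-free plates of MEM plus 10% FBS received 23 nL compound or DMSO vehicle; blue-channel (405/460 nm) intensity scored against triamterene as reference fluorophore.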

[16] = qHTS assay to test for compound auto fluorescence at 535 nm (green) in HepG2 cell free culture (AID 720686)
[17] = qHTS assay to test for compound auto fluorescence at 460 nm (blue) in HepG2 cells (AID 720687)
Outline: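 Blue-channel autofluorescence (Ex/Em 405/460 nm, triamterene-equivalent) was measured after 1 hr compound exposure at 37 C, 5% CO2. Cells were HepG2, plated overnight at 37 C in MEM plus 10% FBS.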

[18] = biological target: Glucocorticoid receptor (Homo sapiens) (UniProt P04150); experiment: qHTS assay to identify small molecule agonists of the glucocorticoid receptor (GR) signaling pathway (AID 720691; active means well fitted activation curve with a large enough effect in the signal ratio in the repeat runs, not every such curve was filed as active; the % refers to the signal ratio)
Outline: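 Cells: GR-bla HeLa, endogenous GR with stably integrated GRE-beta-lactamase reporter. Treatment 18 h, 37 C, compounds delivered in DMSO. Detection via LiveBLAzer B/G FRET substrate, 2 h RT, fluorescence intensity.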

[19] = qHTS assay for small molecule disruptors of the mitochondrial membrane potential (AID 720635)
Outline: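 Mitochondrial membrane potential tracked with Mito-MPS dye, red aggregates (ex 540/em 590 nm) against green monomers (ex 490/em 535 nm). Compound treatment 1 hr at 37C, dye 30 min in HepG2.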

[20] = biological target: Glucocorticoid receptor (Homo sapiens) (UniProt P04150); experiment: qHTS assay to identify small molecule antagonists of the glucocorticoid receptor (GR) signaling pathway (AID 720692; active means well fitted inhibition curve with a large enough effect in the signal ratio in the repeat runs, not every such curve was filed as active; the % refers to the signal ratio)
Outline: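 Quantitative HTS in antagonist format: HeLa cells expressing endogenous GR and a stably integrated GRE-bla reporter, stimulated with 5 nM dexamethasone (final) alongside test compounds for 18 h.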
On the % scale 0 is the no-effect control and ±100 the full control effect.

Sequence of Glucocorticoid receptor (Homo sapiens) (P04150 whole entry, looked up): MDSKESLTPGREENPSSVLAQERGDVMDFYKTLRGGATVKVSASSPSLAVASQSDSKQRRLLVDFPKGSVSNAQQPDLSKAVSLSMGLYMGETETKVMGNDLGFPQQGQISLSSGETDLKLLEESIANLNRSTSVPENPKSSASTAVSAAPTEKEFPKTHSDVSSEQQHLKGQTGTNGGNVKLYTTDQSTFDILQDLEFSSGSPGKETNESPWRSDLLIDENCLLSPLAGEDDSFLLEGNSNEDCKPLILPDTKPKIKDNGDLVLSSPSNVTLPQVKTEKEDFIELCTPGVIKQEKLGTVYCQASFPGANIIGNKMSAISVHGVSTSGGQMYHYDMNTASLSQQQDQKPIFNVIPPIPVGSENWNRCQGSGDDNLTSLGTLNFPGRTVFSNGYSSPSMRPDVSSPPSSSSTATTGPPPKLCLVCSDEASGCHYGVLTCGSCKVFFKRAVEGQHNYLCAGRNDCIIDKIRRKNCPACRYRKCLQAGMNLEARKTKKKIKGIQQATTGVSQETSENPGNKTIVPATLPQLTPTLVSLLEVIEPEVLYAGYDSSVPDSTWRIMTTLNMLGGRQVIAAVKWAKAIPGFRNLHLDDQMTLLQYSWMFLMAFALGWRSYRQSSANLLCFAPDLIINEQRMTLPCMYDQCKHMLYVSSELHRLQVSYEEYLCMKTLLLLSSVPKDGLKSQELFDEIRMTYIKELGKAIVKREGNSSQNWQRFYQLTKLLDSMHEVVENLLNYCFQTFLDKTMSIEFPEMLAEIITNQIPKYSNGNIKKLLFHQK

O=c1[nH]c(=O)c2[nH]c(=O)[nH]c2[nH]1
inactive: outcome [1] | outcome [2] | outcome [3] | Potency [4] | outcome [5] | outcome [6] | outcome [7] | outcome [8] | outcome [9] | outcome [10] | outcome [11] | outcome [12] | outcome [13] | outcome [14] | outcome [15] | outcome [16] | outcome [17] | Potency [18]

CNC(=O)NC
inactive: outcome [1] | outcome [2] | outcome [3] | Potency [4] | outcome [5] | Potency [19] | outcome [6] | outcome [7] | outcome [8] | outcome [9] | outcome [10] | outcome [11] | outcome [12] | outcome [13] | outcome [14] | outcome [15] | outcome [16] | outcome [17] | Potency [18]

O=C1OC(=O)c2cc(Oc3ccc4c(c3)C(=O)OC4=O)ccc21
inactive: outcome [1] | outcome [2] | outcome [3] | Potency [4] | outcome [5] | Potency [19] | outcome [6] | outcome [7] | outcome [8] | outcome [9] | outcome [10] | outcome [11] | outcome [12] | outcome [13] | outcome [14] | outcome [15] | outcome [16]

Nc1ccc(S(=O)(=O)NC(=O)c2ccccc2)cc1
inactive: outcome [1] | outcome [2] | outcome [3] | Potency [4] | outcome [5] | Potency [19] | fluorescence, relative to Rose Bengal [6] 0.536% [at 18.6 µM] | fluorescence, % of fluorescein control [7] -0.394% [at 18.6 µM] | fluorescence, % of fluorescent control [9] -0.801% [at 18.6 µM] | fluorescence, % of fluorescein [10] -0.0049% [at 18.6 µM] | activity change [12] 0.0575% [at 18.6 µM] | fluorescence, % of fluorescent control [13] -0.201% [at 18.6 µM] | fluorescence, % of Rose Bengal [14] -0.0804% [at 18.6 µM] | fluorescence, % of fluorescein control [16] -0.0092% [at 18.6 µM] | Potency [18]

CCCCCCCCC(=O)OCC
inactive: outcome [1] | outcome [2] | outcome [3] | Potency [4] | outcome [5] | outcome [6] | outcome [7] | outcome [8] | outcome [9] | outcome [10] | outcome [11] | outcome [12] | outcome [13] | outcome [14] | outcome [16] | Potency [18] | outcome [20]

C=C(C)C(=O)OCCCCCCOC(=O)C(=C)C
inactive: outcome [1] | outcome [2] | outcome [3] | Potency [4] | outcome [5] | outcome [6] | outcome [7] | outcome [8] | outcome [9] | outcome [10] | outcome [11] | outcome [12] | outcome [13] | outcome [14] | outcome [15] | outcome [16] | outcome [17] | Potency [18]

O=C(c1ccc2c(c1)C(=O)OC2=O)c1ccc2c(c1)C(=O)OC2=O
inactive: outcome [1] | outcome [2] | outcome [3] | Potency [4] | outcome [5] | Potency [19] | outcome [6] | outcome [7] | outcome [8] | outcome [9] | outcome [10] | outcome [11] | outcome [12] | outcome [13] | outcome [14] | outcome [15] | outcome [16] | outcome [17] | Potency [18] | outcome [20]

C1=C\CC/C=C\CC/1
inactive: outcome [1] | outcome [2] | outcome [3] | Potency [4] | outcome [5] | Potency [19] | outcome [6] | outcome [7] | outcome [8] | outcome [9] | outcome [10] | outcome [11] | outcome [12] | outcome [13] | outcome [14] | outcome [15] | outcome [16] | outcome [17]

CCN1CN(CC)CN(CC)C1
inactive: outcome [1] | outcome [2] | outcome [3] | Potency [4] | outcome [5] | Potency [19] | outcome [6] | outcome [7] | outcome [8] | outcome [9] | outcome [10] | outcome [11] | outcome [12] | outcome [13] | outcome [16] | outcome [17] | Potency [18] | outcome [20]

Cc1cccc(C(=O)O)c1[N+](=O)[O-]
inactive: outcome [1] | outcome [2] | outcome [3] | Potency [4] | outcome [5] | outcome [6] | outcome [7] | outcome [8] | outcome [9] | outcome [10] | outcome [11] | outcome [12] | outcome [13] | outcome [14] | outcome [15] | outcome [16] | outcome [17]

O=C1OC(=O)c2ccccc21
inactive: outcome [1] | outcome [2] | outcome [3] | Potency [4] | outcome [5] | Potency [19] | outcome [6] | outcome [7] | outcome [8] | outcome [9] | outcome [10] | outcome [12] | outcome [13] | outcome [14] | outcome [16] | outcome [17] | Potency [18]

C[C@H](CCC(=O)NCC(=O)O)[C@H]1CC[C@H]2[C@@H]3[C@H](O)C[C@@H]4C[C@H](O)CC[C@]4(C)[C@H]3C[C@H](O)[C@]12C
inactive: outcome [1] | outcome [2] | outcome [3] | Potency [4] | outcome [5] | Potency [19] | outcome [6] | outcome [7] | outcome [8] | outcome [9] | outcome [10] | outcome [11] | outcome [12] | outcome [13] | outcome [14] | outcome [15] | outcome [16] | outcome [17] | Potency [18]

COC(OC)C(C)c1ccccc1 (stereo not given)
inactive: outcome [1] | outcome [2] | outcome [3] | Potency [4] | outcome [5] | outcome [6] | outcome [7] | outcome [8] | outcome [9] | outcome [10] | outcome [11] | outcome [12] | outcome [13] | outcome [14] | outcome [15] | outcome [16] | outcome [17] | Potency [18]

O=C(O)CCNC(=O)c1ccccc1
inactive: outcome [1] | outcome [2] | outcome [3] | Potency [4] | outcome [5] | Potency [19] | outcome [6] | outcome [7] | outcome [8] | outcome [9] | outcome [10] | outcome [11] | outcome [12] | outcome [13] | outcome [14] | outcome [15] | outcome [16] | outcome [17] | Potency [18]
